Laboratory results: the supplement of paper PMC11732987, “Enantioselective OTUD7B fragment discovery through chemoproteomics screening and high-throughput optimisation” (Communications Chemistry, 2025)

What was measured:
Assay in all cases: log2 ratio of Biotin-Ahx-Ub-VS probe labelling (fragment/DMSO); higher = less target engagement (more negative = stronger competition), active = hit call of the paper (q ≤ 0.05, log2 ratio ≤ -1)
Conditions in all cases: compound concentration: 200 uM; treatment time: 3 h
USP34 = USP34 (UniProt Q70CQ2)
USP34, sequence (Q70CQ2 whole entry, the tested form may be a part): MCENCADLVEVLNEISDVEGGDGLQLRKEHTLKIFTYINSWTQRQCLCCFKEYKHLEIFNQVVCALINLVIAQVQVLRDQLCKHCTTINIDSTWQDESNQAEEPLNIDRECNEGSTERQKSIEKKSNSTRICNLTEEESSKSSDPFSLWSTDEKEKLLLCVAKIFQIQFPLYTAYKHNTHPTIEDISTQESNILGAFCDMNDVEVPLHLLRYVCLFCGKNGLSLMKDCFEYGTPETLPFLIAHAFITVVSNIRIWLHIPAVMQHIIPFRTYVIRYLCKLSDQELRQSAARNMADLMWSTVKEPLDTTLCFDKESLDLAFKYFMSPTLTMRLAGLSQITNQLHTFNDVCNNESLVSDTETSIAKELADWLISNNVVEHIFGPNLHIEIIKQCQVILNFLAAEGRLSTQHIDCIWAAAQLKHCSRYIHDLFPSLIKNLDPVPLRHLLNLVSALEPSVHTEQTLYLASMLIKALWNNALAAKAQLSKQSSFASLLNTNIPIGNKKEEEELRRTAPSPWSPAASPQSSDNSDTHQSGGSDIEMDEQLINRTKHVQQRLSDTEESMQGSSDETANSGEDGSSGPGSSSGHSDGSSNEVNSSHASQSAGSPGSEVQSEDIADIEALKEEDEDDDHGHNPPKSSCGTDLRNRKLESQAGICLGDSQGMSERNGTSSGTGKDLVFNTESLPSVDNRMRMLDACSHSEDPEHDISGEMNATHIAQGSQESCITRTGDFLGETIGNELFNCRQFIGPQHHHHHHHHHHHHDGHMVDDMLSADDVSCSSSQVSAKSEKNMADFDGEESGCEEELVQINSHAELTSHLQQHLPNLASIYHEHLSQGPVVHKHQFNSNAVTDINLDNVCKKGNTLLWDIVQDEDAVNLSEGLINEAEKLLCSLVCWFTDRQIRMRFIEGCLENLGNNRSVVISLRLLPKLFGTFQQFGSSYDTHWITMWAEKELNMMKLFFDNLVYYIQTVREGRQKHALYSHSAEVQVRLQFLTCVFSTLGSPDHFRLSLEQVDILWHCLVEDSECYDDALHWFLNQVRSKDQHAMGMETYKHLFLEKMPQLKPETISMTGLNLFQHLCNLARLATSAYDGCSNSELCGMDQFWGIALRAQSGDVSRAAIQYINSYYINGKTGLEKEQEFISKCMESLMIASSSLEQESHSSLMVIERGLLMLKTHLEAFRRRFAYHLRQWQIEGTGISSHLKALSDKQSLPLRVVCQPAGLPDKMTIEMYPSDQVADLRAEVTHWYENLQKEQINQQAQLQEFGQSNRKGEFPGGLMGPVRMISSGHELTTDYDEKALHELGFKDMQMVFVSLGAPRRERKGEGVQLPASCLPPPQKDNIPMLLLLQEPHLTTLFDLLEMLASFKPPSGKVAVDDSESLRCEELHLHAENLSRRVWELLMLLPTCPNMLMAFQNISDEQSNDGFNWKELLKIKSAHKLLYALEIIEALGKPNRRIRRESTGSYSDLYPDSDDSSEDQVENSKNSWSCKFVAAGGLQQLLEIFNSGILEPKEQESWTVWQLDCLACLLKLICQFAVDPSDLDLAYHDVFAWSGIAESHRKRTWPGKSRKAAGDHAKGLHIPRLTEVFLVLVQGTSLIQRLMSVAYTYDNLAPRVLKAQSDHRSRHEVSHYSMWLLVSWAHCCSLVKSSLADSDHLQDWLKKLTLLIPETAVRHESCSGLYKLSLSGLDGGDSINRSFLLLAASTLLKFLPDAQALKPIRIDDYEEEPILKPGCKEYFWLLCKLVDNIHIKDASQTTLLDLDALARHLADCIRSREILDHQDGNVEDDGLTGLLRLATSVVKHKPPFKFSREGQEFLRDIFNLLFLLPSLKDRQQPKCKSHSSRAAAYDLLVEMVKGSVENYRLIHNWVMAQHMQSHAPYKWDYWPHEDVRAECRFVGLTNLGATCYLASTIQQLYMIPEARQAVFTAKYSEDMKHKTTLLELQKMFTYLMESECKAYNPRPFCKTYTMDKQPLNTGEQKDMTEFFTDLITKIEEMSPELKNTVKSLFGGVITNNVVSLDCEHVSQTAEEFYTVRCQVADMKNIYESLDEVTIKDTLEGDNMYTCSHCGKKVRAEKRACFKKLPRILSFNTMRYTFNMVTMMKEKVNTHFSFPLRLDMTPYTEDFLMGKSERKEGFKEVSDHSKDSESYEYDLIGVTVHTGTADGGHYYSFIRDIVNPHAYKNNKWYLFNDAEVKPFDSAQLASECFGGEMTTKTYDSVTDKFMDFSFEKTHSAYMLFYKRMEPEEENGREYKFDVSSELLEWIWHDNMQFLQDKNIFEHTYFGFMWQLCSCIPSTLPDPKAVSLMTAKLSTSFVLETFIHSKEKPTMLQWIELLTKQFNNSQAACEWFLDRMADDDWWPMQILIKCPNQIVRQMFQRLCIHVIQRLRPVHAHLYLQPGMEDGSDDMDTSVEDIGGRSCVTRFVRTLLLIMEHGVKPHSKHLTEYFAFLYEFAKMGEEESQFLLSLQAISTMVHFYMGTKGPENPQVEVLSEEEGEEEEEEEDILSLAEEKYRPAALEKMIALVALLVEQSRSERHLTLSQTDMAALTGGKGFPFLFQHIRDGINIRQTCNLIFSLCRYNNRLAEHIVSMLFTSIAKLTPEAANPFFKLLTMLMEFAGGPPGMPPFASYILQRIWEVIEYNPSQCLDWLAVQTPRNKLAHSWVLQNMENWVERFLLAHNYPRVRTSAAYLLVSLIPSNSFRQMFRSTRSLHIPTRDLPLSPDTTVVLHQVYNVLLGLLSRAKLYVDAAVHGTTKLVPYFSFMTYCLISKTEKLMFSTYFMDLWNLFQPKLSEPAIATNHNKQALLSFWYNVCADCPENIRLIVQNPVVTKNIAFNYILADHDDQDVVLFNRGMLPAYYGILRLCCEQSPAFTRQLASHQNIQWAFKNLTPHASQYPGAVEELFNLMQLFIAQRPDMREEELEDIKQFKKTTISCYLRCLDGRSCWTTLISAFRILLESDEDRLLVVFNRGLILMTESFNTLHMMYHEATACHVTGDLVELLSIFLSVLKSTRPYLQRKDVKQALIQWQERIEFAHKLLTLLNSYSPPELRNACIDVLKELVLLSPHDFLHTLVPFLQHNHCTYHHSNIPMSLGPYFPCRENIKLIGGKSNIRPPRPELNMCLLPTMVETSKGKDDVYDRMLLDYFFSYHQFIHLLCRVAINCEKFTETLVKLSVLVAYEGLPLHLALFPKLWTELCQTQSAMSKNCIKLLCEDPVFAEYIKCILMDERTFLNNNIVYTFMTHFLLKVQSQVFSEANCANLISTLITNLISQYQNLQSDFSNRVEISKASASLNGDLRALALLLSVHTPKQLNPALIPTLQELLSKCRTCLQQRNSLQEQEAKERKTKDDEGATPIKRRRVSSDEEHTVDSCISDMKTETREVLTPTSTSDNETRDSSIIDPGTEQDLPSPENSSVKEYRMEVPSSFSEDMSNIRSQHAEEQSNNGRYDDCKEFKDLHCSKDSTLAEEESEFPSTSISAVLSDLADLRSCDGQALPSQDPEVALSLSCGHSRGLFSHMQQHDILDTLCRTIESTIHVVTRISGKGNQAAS
Summary of the method: (§1)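 Fragment (200 µM) or vehicle was incubated for 3 h with triplicate HEK293T lysate samples of 495 µg, which were then treated with Biotin-Ahx-Ub-VS at 0.5 µM final for 1 h. Labelled DUBs were enriched on NeutrAvidin, digested with LysC and trypsin, and analysed by diaPASEF LC-MS/MS. Values are average log2 fragment/vehicle ratios from an unpaired t-test on global-median-normalised Spectronaut label-free quantities, using proteins with ≥2 unique peptides.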

USP36 = biological target: T1, USP36 (UniProt Q9P275)
T1 sequence (whole entry): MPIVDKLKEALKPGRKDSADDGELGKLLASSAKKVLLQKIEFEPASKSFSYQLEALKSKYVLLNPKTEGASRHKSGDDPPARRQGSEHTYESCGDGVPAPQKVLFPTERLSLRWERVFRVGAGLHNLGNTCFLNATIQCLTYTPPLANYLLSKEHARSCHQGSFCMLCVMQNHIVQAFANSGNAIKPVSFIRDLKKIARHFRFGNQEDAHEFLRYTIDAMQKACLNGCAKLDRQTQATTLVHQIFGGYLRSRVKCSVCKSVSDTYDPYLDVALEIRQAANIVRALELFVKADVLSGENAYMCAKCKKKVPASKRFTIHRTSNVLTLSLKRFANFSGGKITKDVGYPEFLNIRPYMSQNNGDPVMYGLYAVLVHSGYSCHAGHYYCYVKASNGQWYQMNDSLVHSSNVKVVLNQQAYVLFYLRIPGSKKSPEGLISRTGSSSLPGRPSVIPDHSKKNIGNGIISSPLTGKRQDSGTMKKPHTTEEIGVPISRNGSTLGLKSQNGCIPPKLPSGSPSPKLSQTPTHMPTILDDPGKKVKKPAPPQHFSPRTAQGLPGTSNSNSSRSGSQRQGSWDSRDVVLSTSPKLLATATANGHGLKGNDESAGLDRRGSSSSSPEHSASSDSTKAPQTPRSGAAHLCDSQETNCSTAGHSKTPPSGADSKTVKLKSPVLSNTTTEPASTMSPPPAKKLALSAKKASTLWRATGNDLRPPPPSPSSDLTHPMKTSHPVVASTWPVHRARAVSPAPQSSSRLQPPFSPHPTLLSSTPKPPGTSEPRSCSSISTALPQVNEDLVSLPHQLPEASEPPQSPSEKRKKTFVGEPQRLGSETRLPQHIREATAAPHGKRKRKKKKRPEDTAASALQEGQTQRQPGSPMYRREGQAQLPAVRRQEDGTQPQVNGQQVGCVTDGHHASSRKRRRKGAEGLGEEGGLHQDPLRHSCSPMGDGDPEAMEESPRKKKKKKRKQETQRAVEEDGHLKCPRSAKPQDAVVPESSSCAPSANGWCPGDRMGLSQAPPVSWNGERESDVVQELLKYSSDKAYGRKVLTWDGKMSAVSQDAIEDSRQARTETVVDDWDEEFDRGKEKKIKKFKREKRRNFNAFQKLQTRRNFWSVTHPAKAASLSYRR
Summary of the method: as §1

USP38 = biological target: T2, USP38 (UniProt Q8NB14)
T2 sequence (whole entry): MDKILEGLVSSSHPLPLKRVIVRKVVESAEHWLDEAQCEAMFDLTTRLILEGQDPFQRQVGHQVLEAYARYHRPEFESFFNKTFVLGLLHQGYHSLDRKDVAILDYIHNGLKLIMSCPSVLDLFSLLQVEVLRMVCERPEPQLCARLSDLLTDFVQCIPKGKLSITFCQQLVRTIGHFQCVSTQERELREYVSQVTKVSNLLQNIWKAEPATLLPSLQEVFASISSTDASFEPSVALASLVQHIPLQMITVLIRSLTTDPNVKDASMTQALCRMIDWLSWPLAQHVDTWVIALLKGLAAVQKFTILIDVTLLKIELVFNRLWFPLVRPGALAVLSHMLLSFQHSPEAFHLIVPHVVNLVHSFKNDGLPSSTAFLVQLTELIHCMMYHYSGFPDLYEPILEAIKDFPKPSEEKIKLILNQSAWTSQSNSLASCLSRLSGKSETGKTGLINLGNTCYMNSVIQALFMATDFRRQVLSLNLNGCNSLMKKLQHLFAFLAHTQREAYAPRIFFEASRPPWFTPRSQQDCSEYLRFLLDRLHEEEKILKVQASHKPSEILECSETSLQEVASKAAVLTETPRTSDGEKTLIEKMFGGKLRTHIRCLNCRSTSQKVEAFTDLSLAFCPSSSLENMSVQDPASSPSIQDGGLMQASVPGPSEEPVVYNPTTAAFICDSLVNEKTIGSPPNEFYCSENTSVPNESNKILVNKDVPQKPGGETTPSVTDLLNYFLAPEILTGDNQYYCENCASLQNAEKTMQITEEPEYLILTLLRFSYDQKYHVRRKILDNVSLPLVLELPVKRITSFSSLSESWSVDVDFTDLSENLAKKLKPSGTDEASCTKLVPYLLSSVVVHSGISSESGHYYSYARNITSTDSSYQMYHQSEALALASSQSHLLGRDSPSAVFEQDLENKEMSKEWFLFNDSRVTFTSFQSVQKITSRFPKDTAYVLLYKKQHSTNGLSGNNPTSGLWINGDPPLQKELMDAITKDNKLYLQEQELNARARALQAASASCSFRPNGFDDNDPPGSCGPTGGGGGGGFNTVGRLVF
Summary of the method: as §1

USP39 = biological target: T3, USP39 (UniProt Q53GS9)
T3 sequence (whole entry): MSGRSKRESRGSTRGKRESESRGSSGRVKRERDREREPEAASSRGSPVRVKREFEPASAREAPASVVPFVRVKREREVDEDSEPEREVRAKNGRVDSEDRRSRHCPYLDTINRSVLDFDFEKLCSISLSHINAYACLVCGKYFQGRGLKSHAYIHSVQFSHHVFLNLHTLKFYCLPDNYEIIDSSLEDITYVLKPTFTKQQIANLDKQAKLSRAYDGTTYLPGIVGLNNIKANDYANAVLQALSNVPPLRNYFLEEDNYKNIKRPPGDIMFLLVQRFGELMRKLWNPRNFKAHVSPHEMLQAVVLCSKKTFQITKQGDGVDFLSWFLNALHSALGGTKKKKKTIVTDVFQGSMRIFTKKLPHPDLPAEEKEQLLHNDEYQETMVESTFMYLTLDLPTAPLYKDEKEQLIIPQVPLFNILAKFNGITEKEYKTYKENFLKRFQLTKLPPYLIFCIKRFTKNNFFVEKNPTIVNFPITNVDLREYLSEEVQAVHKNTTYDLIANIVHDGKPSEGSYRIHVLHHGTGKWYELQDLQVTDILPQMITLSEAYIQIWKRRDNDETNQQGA
Summary of the method: as §1

USP4 = biological target: T4, USP4 (UniProt Q13107)
T4 sequence (whole entry): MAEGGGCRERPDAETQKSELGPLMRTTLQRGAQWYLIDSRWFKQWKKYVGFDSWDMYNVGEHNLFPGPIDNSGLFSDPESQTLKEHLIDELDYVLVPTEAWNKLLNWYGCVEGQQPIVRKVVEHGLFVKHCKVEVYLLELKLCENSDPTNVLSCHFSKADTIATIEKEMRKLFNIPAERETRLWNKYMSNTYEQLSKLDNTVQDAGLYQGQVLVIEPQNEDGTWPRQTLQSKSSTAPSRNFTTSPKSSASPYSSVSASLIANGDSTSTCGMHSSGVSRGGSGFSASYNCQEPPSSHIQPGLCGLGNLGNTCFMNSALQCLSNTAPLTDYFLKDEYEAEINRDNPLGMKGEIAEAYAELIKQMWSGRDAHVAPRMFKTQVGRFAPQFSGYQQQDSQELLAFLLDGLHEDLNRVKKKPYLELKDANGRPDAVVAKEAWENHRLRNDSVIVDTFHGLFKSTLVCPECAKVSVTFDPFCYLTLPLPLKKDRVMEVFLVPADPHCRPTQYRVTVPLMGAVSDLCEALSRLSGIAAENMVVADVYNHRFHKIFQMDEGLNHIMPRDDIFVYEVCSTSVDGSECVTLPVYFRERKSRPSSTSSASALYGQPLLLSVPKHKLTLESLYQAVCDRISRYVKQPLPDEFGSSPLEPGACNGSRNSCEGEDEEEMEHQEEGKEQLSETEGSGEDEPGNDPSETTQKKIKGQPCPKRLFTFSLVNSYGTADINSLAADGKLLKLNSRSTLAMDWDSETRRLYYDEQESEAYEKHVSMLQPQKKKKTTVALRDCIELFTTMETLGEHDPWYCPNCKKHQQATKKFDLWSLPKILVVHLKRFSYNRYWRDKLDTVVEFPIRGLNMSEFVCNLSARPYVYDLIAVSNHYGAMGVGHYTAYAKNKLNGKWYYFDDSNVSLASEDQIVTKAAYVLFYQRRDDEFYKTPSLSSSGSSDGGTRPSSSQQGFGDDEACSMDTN
Summary of the method: as §1

Measured: log2 ratio of Biotin-Ahx-Ub-VS probe labelling

Cc1ccccc1OCC(=O)N1CCN(C(=O)CCl)CC1
inactive: USP34 -0.131 | USP36 -0.102 | USP38 -0.159 | USP39 0.114 | USP4 -0.0294
